Screens (PubChem)
This is a sample that favours compounds with a hit; in the whole collection about 2.2% have one here.
SUMO Mot1 rescue: SUMOylation pathway inhibition by Mot1-301 growth rescue; S. cerevisiae Mot1-301 growth rescue, ATP luminescence, 38.5C; percent above DMSO median, 100 means doubled; growth rescue, % at 18.8 µM; actives 1% (n = 320,000);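 active = every valid replicate shows activation above 250% relative to neutral control wells; inactive = the rest, any valid replicate at or below 250%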;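 also: OY570 slx delta 5 strain wells were the positive control but not used for scaling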
PHOSPHO1 inh: inhibitors of human PHOSPHO1 phosphatase. Q8TCT1. recombinant PHOSPHO1, absorbance phosphatase assay. inhibition, % at 13.3 µM. actives 1.1% (n = 290,000). AID 1565; in the data active = inhibition above about 60%
GASC-1 inh: blocks human GASC-1 demethylase activity; Q9H3R0; GST-JMJD2C(1-420) H3K9me3 demethylation, DELFIA europium; inhibition, % at 2.35 µM; actives 0.069% (n = 330,000);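 active = more than half of a compound's replicate wells show inhibition beyond 50%, single wells judged on their own value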;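 also: signal counts dimethyl H3K9 product captured on neutravidin plate; 0% = median of DMSO wells and 100% = 0.3 times that DMSO median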
HDAC3 inh: blocks human histone deacetylase 3. AID 2718. actives 0.15% (n = 320,000). recombinant HDAC3, fluorogenic peptide/trypsin coupled, fluorescence. inhibition, % at 8.3 µM; in the data active = inhibition above about 26%, passing the limit was not always enough
Target sequence (O15379 whole entry, looked up): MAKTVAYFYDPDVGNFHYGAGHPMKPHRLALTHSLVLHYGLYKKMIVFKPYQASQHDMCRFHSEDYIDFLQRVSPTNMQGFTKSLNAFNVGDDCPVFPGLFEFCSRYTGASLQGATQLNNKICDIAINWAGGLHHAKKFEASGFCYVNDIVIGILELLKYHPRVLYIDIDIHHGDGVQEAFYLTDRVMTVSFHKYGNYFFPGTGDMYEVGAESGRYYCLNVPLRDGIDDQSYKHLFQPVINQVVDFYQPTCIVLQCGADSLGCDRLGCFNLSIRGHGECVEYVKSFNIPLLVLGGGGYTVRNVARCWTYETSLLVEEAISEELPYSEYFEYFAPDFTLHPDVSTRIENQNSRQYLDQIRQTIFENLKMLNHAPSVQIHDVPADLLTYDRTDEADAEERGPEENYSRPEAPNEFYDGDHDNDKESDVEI
PvdQ inh: P. aeruginosa PvdQ acylase inhibition. AID 488965. inhibition, % at 10 µM. actives 0.063% (n = 340,000). purified PvdQ acylase, fluorescence plate reader; in the data active = inhibition above about 30%, passing the limit was not always enough;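 also: 0% = vehicle neutral wells and 100% = reference inhibitor wells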
pCIP destab: compounds decreasing mouse p/CIP protein stability. Q05BA5. F442A p/CIP-EGFP cells, EGFP fluorescence, 16 h. decrease of EGFP signal, % at 10 µM. actives 0.01% (n = 290,000). AID 1984;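 active = EGFP signal decrease of at least 30% at 10 µM or well 3 SD below plate mean, unless failing retest; inactive = the rest, including hits failing retest or dose response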
Mot1 SUMO dose: inhibits SUMO pathway, affecting Mot1-301 yeast growth | shares compounds with SUMO Mot1 rescue | S. cerevisiae Mot1-301 galactose growth, ATP luminescence, 24 h; -100 = growth of slx-deleted rescue strain | growth activity, percent, % at 42 µM | AID 493004 | 2,300 tested, under 10 active;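 active = Signal drops as the depositor expects, and the fitted half-maximal dose is no more than ten times the top valid tested dose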;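 also: more negative values mean stronger growth rescue toward the control strain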
The depositor's hits bear a star.

Screening CCC(C(=O)Nc1cccnc1)c1ccccc1 (stereo not drawn) returned SUMO Mot1 rescue 422*, GASC-1 inh 1, HDAC3 inh 2, PvdQ inh -7, pCIP destab -4 and Mot1 SUMO dose 1.
`Oc1cc(-c2ccccc2)c2ccccc2c1` gave SUMO Mot1 rescue 5, PHOSPHO1 inh 3, GASC-1 inh 4, HDAC3 inh 0, PvdQ inh -16 and pCIP destab 1.
Screening O=C(NCCc1ccccc1)C1CC(=O)N(c2ccc3c(c2)OCCO3)C1 (stereo not drawn) returned SUMO Mot1 rescue 133, GASC-1 inh -2, HDAC3 inh -1 and PvdQ inh -8.
CCn1c(SCc2nc3ccccc3[nH]2)nnc1-c1cccnc1 was read as SUMO Mot1 rescue 635*, PHOSPHO1 inh 3, GASC-1 inh 1, HDAC3 inh 4, PvdQ inh -10, pCIP destab -4 and Mot1 SUMO dose 0.
`Oc1c(Br)cc(Br)cc1C=Nc1cccnc1` gave SUMO Mot1 rescue 481*, PHOSPHO1 inh 26, GASC-1 inh 5, HDAC3 inh -1, PvdQ inh -4, pCIP destab -6 and Mot1 SUMO dose -1.
CCOC(=O)c1ccccc1NC(=O)C1CC(=O)N(C2CCCCC2)C1 (stereo not drawn) was read as SUMO Mot1 rescue 385*, PHOSPHO1 inh 10, GASC-1 inh 4, HDAC3 inh -3, PvdQ inh -13, pCIP destab -8 and Mot1 SUMO dose -1.
Screening Cc1cc(C)c2ccc(=O)n(CC(=O)N/N=C/c3ccccc3Cl)c2n1 returned SUMO Mot1 rescue -4, PHOSPHO1 inh 19, GASC-1 inh -5, HDAC3 inh -3, PvdQ inh 8 and pCIP destab 18.
COc1ccc(OCC(=O)O/N=C(\N)Cc2ccc(Cl)cc2)cc1 was read as SUMO Mot1 rescue active, PHOSPHO1 inh 10, GASC-1 inh -4, HDAC3 inh 4, PvdQ inh 11, pCIP destab 1 and Mot1 SUMO dose 0.
Screening CN1CCN(S(=O)(=O)c2ccc(N(C)Cc3cccc(F)c3)nc2)CC1 returned SUMO Mot1 rescue 7, GASC-1 inh 0, HDAC3 inh 6 and PvdQ inh -3.
Screening COc1ccc(S(=O)(=O)N2CCN(Cc3ccc4c(c3)OCO4)CC2)cc1F returned SUMO Mot1 rescue 39, PHOSPHO1 inh 36, GASC-1 inh -16, HDAC3 inh -4, PvdQ inh -8 and pCIP destab 3.
Screening C#CCN1c2ccccc2Sc2cccnc21 returned SUMO Mot1 rescue 4, GASC-1 inh 89, HDAC3 inh -1, PvdQ inh -9 and pCIP destab -11.
COC(=O)c1ccc(CSc2nc3ccccc3c(=O)n2CC(C)C)o1 was read as SUMO Mot1 rescue 839*, PHOSPHO1 inh -1, GASC-1 inh -7, HDAC3 inh 8, PvdQ inh 4, pCIP destab 2 and Mot1 SUMO dose 1.
Screening COc1ccc(C#Cc2c(-c3ccccc3)n(C)c3ccccc23)cc1 returned SUMO Mot1 rescue 6, HDAC3 inh -8 and PvdQ inh -21.
For CC(=O)N=c1c(C#N)cc2c(=O)n3ccccc3nc2n1CCCOC(C)C the results were SUMO Mot1 rescue 10, PHOSPHO1 inh 6, GASC-1 inh 6, HDAC3 inh -168 and pCIP destab -2.
Screening O=C(COC(=O)c1ccc([N+](=O)[O-])o1)Nc1ncc(Cl)cc1Cl returned SUMO Mot1 rescue 848*, GASC-1 inh -1, HDAC3 inh 1, PvdQ inh -14 and Mot1 SUMO dose -1.
Cc1nc2ccc(NC(=O)c3ccc(S(=O)(=O)N4CCOCC4)cc3)cc2s1 was read as SUMO Mot1 rescue active, PHOSPHO1 inh 21, GASC-1 inh -1, HDAC3 inh -2, PvdQ inh 8, pCIP destab -4 and Mot1 SUMO dose 0.
Screening CC(=O)Nc1ccc2c(CSc3nncs3)cc(=O)oc2c1 returned SUMO Mot1 rescue 64, PHOSPHO1 inh 5, GASC-1 inh 0, HDAC3 inh 0, PvdQ inh -6 and pCIP destab -10.
`c1ccc(OCCCc2nc(-c3cccnc3)no2)cc1` gave SUMO Mot1 rescue 456*, PHOSPHO1 inh -11, GASC-1 inh 0, HDAC3 inh -8, PvdQ inh -4, pCIP destab -5 and Mot1 SUMO dose 1.
Cc1onc(C(=O)Nc2cccnc2Cl)c1[N+](=O)[O-] was read as SUMO Mot1 rescue 9, PHOSPHO1 inh 18, GASC-1 inh 0, HDAC3 inh -2, PvdQ inh -4 and pCIP destab 2.
For OC1CN=C2CCCc3c2n(c2ccc(Cl)cc32)C1 (stereo not drawn) the results were SUMO Mot1 rescue 368*, PHOSPHO1 inh -27, GASC-1 inh 74, HDAC3 inh -9, PvdQ inh -11, pCIP destab 4 and Mot1 SUMO dose 0.
Cc1ccccc1-c1nnnn1C1CCS(=O)(=O)C1 (stereo not drawn) was read as SUMO Mot1 rescue active, PHOSPHO1 inh 21, GASC-1 inh -5, HDAC3 inh inconclusive, PvdQ inh -17, pCIP destab 2 and Mot1 SUMO dose 0.
Screening COc1ccc(C2=NOC(Cn3nc(C(=O)NCc4cccs4)cc3-c3ccccc3)C2)cc1 (stereo not drawn) returned SUMO Mot1 rescue 692*, GASC-1 inh -14, HDAC3 inh 5, PvdQ inh -13 and Mot1 SUMO dose 0.
Screening O=[N+]([O-])c1ccc(S(=O)(=O)NN=Cc2ccc(Cl)c(Cl)c2)cc1 returned PvdQ inh -12.
`CCOC(=O)Cc1csc(NC(=O)NC2(C(F)(F)F)Oc3ccccc3O2)n1` gave SUMO Mot1 rescue 770*, PHOSPHO1 inh 15, GASC-1 inh -12, HDAC3 inh 8, PvdQ inh 1, pCIP destab -10 and Mot1 SUMO dose 0.
CCCOC(=O)c1c(-c2ccc(OC)cc2)oc2ccc(-c3ccc(OC)nc3)cc12 was read as SUMO Mot1 rescue 633*, PHOSPHO1 inh -2, GASC-1 inh 6, HDAC3 inh -2, PvdQ inh -15, pCIP destab 0 and Mot1 SUMO dose 0.
